Measured values published in PubChem BioAssay.
The source made the active and inactive calls.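 How the source made its calls, unless noted: active means inhibition above 20% together with a positive visual image hit; inconclusive means visual image hit but inhibition not above 20%; inactive means no visual image hit.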

Legend:
[1] = inhibitors of TNFa-induced NFkB p65 translocation, primary screen, imaging, HUVEC, MLSMR starter and 10KST1 sets (AID 438); settings: HUVEC TNFa-induced p65 nuclear translocation; cell count: measured here: nuclei count (cytotoxicity indicator), at 2.08 µM; inhibition: at 2 µM, stronger effect = higher value, 0% TNFa-plus-vehicle, 100% no-TNFa wells;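 further: compound added about 3h40 before a 20 min TNFalpha stimulation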;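 on inhibition: signal is the nuclear over cytoplasmic p65 intensity ratio per well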
[2] = reduction of polyQ htt aggregates in cells – imaging, exon1htt(103Q)mCFP cells, high-content imaging, primary screen (AID 483;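 active means visual image review flags a hit and inhibition of aggregation exceeds 20%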;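 further: compound exposure lasted 3 days before fixation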;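 on nuclei count: percent of the per-plate median nuclei count of sample wells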); settings: exon1htt(103Q)mCFP cell line, aggregate imaging, at 2 µM; inhibition of aggregation: stronger effect = higher value; nuclei count: measured here: cell count, toxicity
[3] = endothelial E-selectin expression blockers – imaging, HUVEC, immunofluorescence, MLSMR starter and 10KST1 sets, primary screen (AID 487;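 active means visually confirmed hit in the image check and inhibition above 20%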;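 on inhibition: signal is fraction of cell area covered by stained E-selectin grains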;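 on nuclei count: 100% = median nuclei count of all wells on the same plate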); settings: HUVEC TNFalpha-induced E-selectin immunofluorescence imaging, at 2 µM; inhibition: stronger effect = higher value; nuclei count: measured here: cell number, toxicity
[4] = molecular target: Voltage-gated potassium channel subunit beta-2 (Rattus norvegicus) (UniProt P62483); assay: inhibitors of rat Kvbeta2 reductase activity – biochemical, NADPH fluorescence, primary screen (AID 622;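 active means fluorescence slope higher than the sample average by over 3 SD, cut at about -0.22 in these data, passing the limit was not always enough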;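 further: slope of raw intensity against log time taken from 70 to 1610 s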); settings: recombinant KvBeta, 4-cyanobenzaldehyde reduction, at 10 µM, stronger effect = higher value
[5] = molecular target: Voltage-gated potassium channel subunit beta-2 (Rattus norvegicus) (UniProt P62483); assay: enhancers of rat Kvbeta2 NADPH turnover – biochemical, NADPH fluorescence, primary screen (AID 623;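 active means NADPH fluorescence slope more negative than the mean of all samples by about 3 SD, 99.7% confidence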;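 further: fluorescence intensity change per second fitted from 20 to 320 s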); settings: Recombinant KvBeta, NADPH fluorescence decrease slope, 10 min; at 10 µM; stronger effect = lower value
[6] = molecular target: Alpha-2C adrenergic receptor (Homo sapiens) (UniProt P18825); assay: compounds altering alpha2C-coupled GIRK flux – cell-based, HEK293 alpha2C/GIRK1/2, thallium flux, primary screen (AID 624;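 active means fluorescence slope after compound addition differing from the mean of all screened samples at 99.7% confidence, in either direction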;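 further: slope of fluorescence ratio to pre-addition baseline per second over 15 to 24 s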); settings: thallium flux BTC fluorescence, at 10 µM, actives lie on both sides
[7] = blockers of RIG-like receptor reporter activation – cell-based, Sendai virus stimulus, luciferase, 10K MLSCN set, TLR/RLR signaling modifier project, primary screen (AID 602276;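 active means inhibition at or above 50% at 10 µM; inactive means inhibition below 50%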;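 further: firefly luciferase from ISG56 promoter only with Renilla not read in this screen; 0% = Sendai virus plus DMSO and 100% = medium plus DMSO without virus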); settings: HEK293 RL24 IRF3 luciferase reporter, at 10 µM, stronger effect = higher value
[8] = TLR3 IRF3 reporter activation blockers – cell-based, poly I:C stimulus, luciferase, 10K MLSCN set, primary screen (AID 602277;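 active means inhibition of the reporter signal at or above 50%; inactive means inhibition below 50%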); settings: HEK293-TLR3 RL24 IRF3 luciferase reporter, at 10 µM, stronger effect = higher value

Sequence of Voltage-gated potassium channel subunit beta-2 (Rattus norvegicus) (P62483 whole entry, looked up): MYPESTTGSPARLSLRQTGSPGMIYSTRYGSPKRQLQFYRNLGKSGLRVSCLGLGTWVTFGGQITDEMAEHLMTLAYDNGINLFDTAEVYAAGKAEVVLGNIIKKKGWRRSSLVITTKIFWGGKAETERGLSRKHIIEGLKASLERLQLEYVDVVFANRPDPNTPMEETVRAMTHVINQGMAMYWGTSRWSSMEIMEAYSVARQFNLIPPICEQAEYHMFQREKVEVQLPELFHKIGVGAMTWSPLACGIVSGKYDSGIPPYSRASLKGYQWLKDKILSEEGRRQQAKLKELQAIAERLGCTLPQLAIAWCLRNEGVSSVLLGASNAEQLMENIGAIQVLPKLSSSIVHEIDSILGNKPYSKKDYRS
Sequence of Alpha-2C adrenergic receptor (Homo sapiens) (P18825 whole entry, looked up): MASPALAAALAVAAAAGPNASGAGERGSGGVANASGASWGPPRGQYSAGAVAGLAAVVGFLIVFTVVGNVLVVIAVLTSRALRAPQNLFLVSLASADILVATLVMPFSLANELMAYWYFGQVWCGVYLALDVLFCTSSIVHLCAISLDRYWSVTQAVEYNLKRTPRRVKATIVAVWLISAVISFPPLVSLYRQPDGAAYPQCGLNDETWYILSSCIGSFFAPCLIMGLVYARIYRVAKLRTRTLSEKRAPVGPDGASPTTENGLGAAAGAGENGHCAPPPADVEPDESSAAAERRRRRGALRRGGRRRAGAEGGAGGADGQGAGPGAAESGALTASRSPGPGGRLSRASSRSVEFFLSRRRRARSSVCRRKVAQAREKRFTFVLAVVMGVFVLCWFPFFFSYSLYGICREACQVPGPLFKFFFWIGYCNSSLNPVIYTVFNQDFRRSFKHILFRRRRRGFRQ

Row | SMILES | cell count [1] | inhibition [1] | inhibition of aggregation [2] | nuclei count [2] [%] | inhibition [3] | nuclei count [3] [%] | fluorescence slope [4] | NADPH fluorescence slope [5] | slope [6] | inhibition [7] | inhibition [8]
1 | Cc1c(C(=O)NC2CCCc3ccccc32)oc2ccc(S(=O)(=O)N3CCOCC3)cc12 (stereo not drawn) | 500 | -3% (inactive) | 27.1% (inactive) | 76.4 | -32.9% (inactive) | 110 | -0.489 (inactive) | -6.3e-05 (inactive) | 0.0079 (inactive) | 17.5% (inactive) | 14.6% (inactive)
2 | COC(=O)c1ccc(NC(=O)CN2CCN(c3ccc(Cl)cc3)CC2)cc1 | 355 | -11.2% (inactive) | 12.9% (inactive) | 101 | 8.1% (inactive) | 91.5 | -0.571 (inactive) | 1.7e-05 (inactive) | 0.00455 (inactive) | 20.2% (inactive) | 21.5% (inactive)
3 | CN(C)CCCN1C(=O)C(=O)/C(=C(/O)c2ccncc2)C1c1cccc(Br)c1 (stereo not drawn) | 245 | -2.8% (inactive) | -9.4% (inactive) | 94.1 | 1.2% (inactive) | 103 | -0.612 (inactive) | -7.1e-05 (inactive) | 0.00373 (inactive) | -6.87% (inactive) | -3.17% (inactive)
4 | Fc1cccc2sc(N3CCOCC3)nc12 | 255 | -8.3% (inactive) | 16.8% (inactive) | 68.5 | 6.6% (inactive) | 51.7 | -0.387 (inactive) | -3.9e-05 (inactive) | 0.00353 (inactive) | -10.5% (inactive) | -45.8% (inactive)
5 | CC(=NCC1CCNCC1)C1=C(O)CC(C)(C)CC1=O | 663 | -11% (inactive) | -14.1% (inactive) | 113 | 12.1% (inactive) | 132 | -0.499 (inactive) | 4e-06 (inactive) | 0.00593 (inactive) | 4.83% (inactive) | 23.6% (inactive)
6 | O=C(c1ccccc1F)N1CCN(Cc2cccc(Cl)c2)CC1 | 649 | 3% (inactive) | 10.9% (inactive) | 99.3 | -3.6% (inactive) | 98.3 | -0.654 (inactive) | 1.7e-05 (inactive) | 0.00876 (inactive) | 9.77% (inactive) | 10.5% (inactive)
7 | Cc1cc(C)n(-c2ccc(C(=O)Nc3ccc4c(c3)OCCO4)cc2)n1 | 529 | -16.3% (inactive) | -2.4% (inactive) | 103 | 11.9% (inactive) | 110 | -0.254 (inactive) | -2.3e-05 (inactive) | 0.00537 (inactive) | -19.7% (inactive) | -108% (inactive)
8 | COc1ccc(C)cc1S(=O)(=O)N1CCN(S(=O)(=O)c2cc(C)ccc2OC)CC1 | 427 | -0.2% (inactive) | -15.7% (inactive) | 97.4 | 17.9% (inactive) | 112 | -0.536 (inactive) | -3.9e-05 (inactive) | 0.00449 (inactive) | -3.93% (inactive) | 9.61% (inactive)
9 | COc1cc(NC(=O)Nc2cccc(Cl)c2)c(OC)cc1NC(=O)CN1CCCCC1 | 709 | -15.2% (inactive) | 1% (inactive) | 126 | -45.1% (inactive) | 132 | -0.407 (inactive) | -4e-05 (inactive) | 0.00392 (inactive) | 14.5% (inactive) | -1.73% (inactive)
10 | CCOC(=O)c1cnc(-n2cc(C)cn2)nc1Nc1ccccc1OC | 750 | -2.8% (inactive) | 17.8% (inactive) | 105 | 12.5% (inactive) | 114 | -0.641 (inactive) | -4.8e-05 (inactive) | 0.0064 (inactive) | 2.82% (inactive) | 10.8% (inactive)
11 | CCc1nnc2n1N=C(c1ccc(-c3ccc(Cl)cc3Cl)o1)CS2 | 480 | 3.3% (inactive) | -48.4% (inactive) | 102 | -6.7% (inactive) | 105 | -0.607 (inactive) | 1.7e-05 (inactive) | 0.00636 (inactive) | 6.74% (inactive) | 10.2% (inactive)
12 | COCc1ccccc1Cn1cnc2c1c(=O)n(C)c(=O)n2C | 346 | 2% (inactive) | -1.8% (inactive) | 107 | 25.6% (inactive) | 112 | -0.469 (inactive) | -3.6e-05 (inactive) | 0.00626 (inactive) | 2.14% (inactive) | 12.6% (inactive)
13 | CCOC(=O)Cn1nnc(-c2ccc(SC)cc2)n1 | 729 | -6.9% (inactive) | -11.1% (inactive) | 102 | -69.2% (inactive) | 116 | -0.329 (inactive) | -6.5e-05 (inactive) | 0.00483 (inactive) | 11.7% (inactive) | 16.7% (inactive)
